Results filed as inconclusive are left out. A call without a number means that no potency is given here. Calls of active or inactive are those of the source. Unless noted, the call rests on the fitted dose curve; in most records, active means well fitted curve in the direction sought with a large enough effect; inconclusive means small, poorly fitted or top-dose-only effect, or another doubt; inactive means no such curve, though single readings can be large; an effect the other way counts as inactive or inconclusive.
What was measured:
[1] = qHTS of Trypanosoma Brucei Inhibitors: LOPAC Validation (AID 624147); details: purified enzyme assay, luminescence, 45 min; series mostly up to 57.5 µM
In short: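 Screened from lowest to highest concentration, compounds were pinned into TbPYK/substrate mixtures, and ADP (130 uM final) was added. Plates sat at room temperature for 45 min prior to Kinase-Glo Plus detection by luminescence.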

[2] = qHTS of Nrf2 Activators: LOPAC Validation (AID 624149); details: Nrf2/ARE reporter cell assay; series mostly up to 46.1 µM; further: potency means the concentration at half of the fitted maximal effect
In short: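 AREc32_Fluc cells, 1000/well, OPTI-MEM + 5% FBS, o/n 37 deg C 5% CO2; compound pin-transfer, 24 hr 37 deg C; Steady-Glo 30 min RT, luminescence read.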

[3] = HTS Assay for Allosteric Antagonists of the Human D2 Dopamine Receptor: Hit Validation in HTRF (AID 624455); details: Cells stably expressing D1 dopamine receptor, inhibition mode; series mostly up to 46.1 µM; further: potency means the concentration at half of the fitted maximal effect
In short: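 HTRF read-out; cells stably expressing D1 receptor; hits scored for inhibition of D1-mediated response. Primary screen: calcium flux, force-coupled inducible Hek293 Trex D2 line, antagonism vs EC80 dopamine.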

[4] = target: Arylsulfatase A (Homo sapiens) (UniProt P15289); assay: qHTS screen for enhancers of Arylsulfatase A (ASA1): LOPAC Validation Assay (AID 720538); details: ASA enzyme activity, LOPAC qHTS enhancer assay; series mostly up to 57.5 µM
In short: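 Enhancer assay in patient-derived MLD fibroblasts carrying ASA-I179S: 48 h compound exposure at 37 C, then 14 h room-temperature pNCS turnover (0.5 mM final) in lysis buffer. Read by fluorescence at 525/598 nm after NaOH stop.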

[5] = qHTS assay for small molecule agonists of the antioxidant response element (ARE) signaling pathway (AID 651741; active means well fitted activation curve with a large enough effect in the signal ratio; the % refers to the signal ratio; further: potency means the concentration at half of the fitted maximal effect); details: HepG2 ARE-bla reporter, beta-lactamase FRET ratio, 16 h; series mostly up to 96 µM
In short: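 Beta-lactamase reporter expression driven by the antioxidant response element in HepG2 cells was detected by fluorescence with LiveBLAzer B/G FRET substrate (2 h, room temperature) following 16 h compound treatment at 37 C.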

[6] = qHTS assay for small molecule disruptors of the mitochondrial membrane potential - 5 hr assay (AID 651755; calls by dose curve; further: potency means the concentration at half of the fitted maximal effect; nearly all actives have a fitted effect of over 40% in size); details: JC-1-type ratio dye; series mostly up to 92.2 µM
In short: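 Seed HepG2 overnight, add compound, incubate 5 hr at 37C and 5% CO2, stain 30 min with Mito-MPS, then measure monomer (490/535 nm) and aggregate (540/590 nm) fluorescence.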

[7] = target: Peroxisome proliferator-activated receptor alpha (Homo sapiens) (UniProt Q07869); assay: qHTS assay for small molecule agonists of the peroxisome proliferator-activated receptor alpha (PPARalpha) signaling pathway (AID 651778); details: PathHunter PPARalpha complementation, chemiluminescence, 6 h; active compounds read high
In short: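 Cells plated at 2,000/well and held overnight at 37 C, 5% CO2, then compound added by pin tool for 6 hr; after PathHunter detection reagent and 60 min at room temperature, chemiluminescence from enzyme complementation was read.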

[8] = target: Glucagon-like peptide 1 receptor (Homo sapiens) (UniProt P43220); assay: qHTS of GLP-1 Receptor Agonists: LOPAC Validation (AID 624148); details: GLP-1R agonist cell assay; series mostly up to 46.1 µM;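 further: higher luminescence signal means agonism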
In short: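 HEK293 cells stably co-expressing a cAMP-responsive luciferase reporter and a hypersensitive GLP-1R were plated 12 h at 37 °C and exposed to compounds for 4-6 hr at 37 °C, 5% CO2. Luminescence was read 12 min after adding detection reagent.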

Sequence of Arylsulfatase A (Homo sapiens) (P15289 whole entry, looked up): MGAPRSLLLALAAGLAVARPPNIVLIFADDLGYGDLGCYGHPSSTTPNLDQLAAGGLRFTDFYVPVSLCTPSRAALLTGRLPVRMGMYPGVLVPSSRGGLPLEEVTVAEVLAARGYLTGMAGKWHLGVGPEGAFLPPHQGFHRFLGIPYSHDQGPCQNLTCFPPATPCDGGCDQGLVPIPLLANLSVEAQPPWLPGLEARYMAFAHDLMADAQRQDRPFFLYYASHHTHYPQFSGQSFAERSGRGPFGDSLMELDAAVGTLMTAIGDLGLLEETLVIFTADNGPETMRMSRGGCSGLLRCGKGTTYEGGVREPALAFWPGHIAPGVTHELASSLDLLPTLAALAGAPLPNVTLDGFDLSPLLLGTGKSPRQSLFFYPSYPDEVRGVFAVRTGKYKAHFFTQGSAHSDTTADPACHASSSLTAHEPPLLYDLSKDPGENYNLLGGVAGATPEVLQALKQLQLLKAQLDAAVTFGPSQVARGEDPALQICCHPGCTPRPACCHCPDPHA
Sequence of Glucagon-like peptide 1 receptor (Homo sapiens) (P43220 whole entry, looked up): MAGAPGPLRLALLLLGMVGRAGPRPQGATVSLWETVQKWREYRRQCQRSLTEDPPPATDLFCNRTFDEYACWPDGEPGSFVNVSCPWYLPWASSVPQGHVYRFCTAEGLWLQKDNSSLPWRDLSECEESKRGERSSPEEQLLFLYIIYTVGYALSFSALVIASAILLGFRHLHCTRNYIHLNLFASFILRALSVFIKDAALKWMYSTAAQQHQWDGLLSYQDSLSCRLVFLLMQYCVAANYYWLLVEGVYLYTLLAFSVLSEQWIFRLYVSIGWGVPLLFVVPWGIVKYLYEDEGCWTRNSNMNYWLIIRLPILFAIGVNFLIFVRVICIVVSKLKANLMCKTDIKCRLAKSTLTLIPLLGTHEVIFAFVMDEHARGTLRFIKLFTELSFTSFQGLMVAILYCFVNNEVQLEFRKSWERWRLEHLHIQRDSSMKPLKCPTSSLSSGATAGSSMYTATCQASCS
Sequence of Peroxisome proliferator-activated receptor alpha (Homo sapiens) (Q07869 whole entry, looked up): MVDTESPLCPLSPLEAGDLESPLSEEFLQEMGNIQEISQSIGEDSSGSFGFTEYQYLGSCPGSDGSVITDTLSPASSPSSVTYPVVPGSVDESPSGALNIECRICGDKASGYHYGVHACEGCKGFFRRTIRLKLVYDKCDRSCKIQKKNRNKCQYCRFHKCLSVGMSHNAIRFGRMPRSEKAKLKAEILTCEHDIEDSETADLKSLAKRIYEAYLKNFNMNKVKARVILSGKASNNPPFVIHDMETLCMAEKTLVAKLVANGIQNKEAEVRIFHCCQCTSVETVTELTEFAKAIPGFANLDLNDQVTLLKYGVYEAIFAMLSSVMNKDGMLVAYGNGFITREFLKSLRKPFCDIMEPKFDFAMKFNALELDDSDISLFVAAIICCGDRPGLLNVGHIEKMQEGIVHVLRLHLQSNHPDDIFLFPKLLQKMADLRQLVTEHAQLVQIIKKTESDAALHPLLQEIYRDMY

## NC(N)=Nc1ccc2[nH]c3c(c2c1)C[C@@]1(O)[C@H]2Cc4ccc(O)c5c4[C@@]1(CCN2CC1CC1)[C@H]3O5
[1]
  Potency: inactive
[2]
  Potency: 2.91 µM (active)
[3]
  Potency: inactive
[4]
  Potency: inactive

## CC(C)Nc1ccc(Nc2ccccc2)cc1
[5]
  Potency: 47.3 µM (active)
[6]
  Potency: 59.6 µM (active)
[7]
  max response: -3.2% (inactive)

## CCCN(CCC)[C@H]1CCc2c(F)ccc(O)c2C1
[1]
  Potency: inactive
[8]
  outcome: inactive
[2]
  Potency: inactive
[3]
  Potency: 7.31 µM (active)

## CCCN(CCC)[C@@H]1CCc2cccc(O)c2C1
[1]
  Potency: inactive
[8]
  outcome: inactive
[2]
  Potency: inactive
[4]
  Potency: inactive

From PubChem BioAssay (NCATS)
